Shown are actives, neighbours in structure and some others; about 6.3% of the full set was active somewhere.
Fluor 339 460: intrinsic fluorescence of library compounds, ex339/em460 – biochemical, MLSMR library, data from DPM-DC assay, artefact control, profiling panel; compound autofluorescence, ex339/em460 nm, NADH buffer; active compounds read high; 1 = no-compound wells, NADH background; fluorescence fold increase at 10 µM; 65,000 compounds, 5.5% hits; AID 709;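 active = at 10 µM, mean starting fluorescence two-fold or more over control wells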;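 also: signal is the first read of a kinetic run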
A340 absorber: absorbance at 340 nm; compound absorbance at 340 nm, fold over control; fold change at 10 µM; 65,000 tested, under 10 active; AID 708;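 active = at 10 µM dose, initial 340 nm absorbance at least 2 fold that of control wells; inactive = change under 2 fold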;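 also: initial absorbance extrapolated from kinetic A340 decline of NADH oxidation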
Spn DPM-DC inh: S. pneumoniae DPM-DC inhibition. purified DPM-DC, PK/LDH coupled NADH fluorescence. 65,000 compounds, 0.49% hits. AID 556. calls only at 10 µM;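 active = the 320 compounds with the highest percent inhibition in the single-dose primary screen, excluding strongly autofluorescent ones, cut at about 32% in these data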;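 also: kinetic rate of NADH fluorescence loss reporting ADP formed by the decarboxylase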
Spn MK inh: blocks S. pneumoniae mevalonate kinase. inhibition, % at 10 µM. 65,000 compounds, 0.48% hits. AID 555. purified MK, PK/LDH-coupled NADH absorbance 340 nm;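 active = ranked among the strongest by inhibition in the single 10 µM screen, a fixed top-ranked set picked for dose follow-up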
PMK inhibit: blocks S. pneumoniae phosphomevalonate kinase; purified PMK, PK/LDH-coupled NADH absorbance 340 nm; inhibition, % at 10 µM; 65,000 compounds, 0.49% hits;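 active = top-ranked compounds by inhibition in the single 10 µM screen, taking a fixed number of the strongest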;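 also: 0% = full reaction with DMSO carrier and 100% = background rate without enzyme reaction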
NADH enzymes: inhibitors of enzymes used to reach an NAD/NADH endpoint | coupled PK/LDH NADH assays, four targets | IC50, µM (titrated, usually from 10 µM), for the others: top-dose inhibition | 65,000 compounds, 0.02% hits | AID 774;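 active = single-dose screening hits from any of four coupled enzyme assays that gave an IC50 when retested across doses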;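 also: the DPM-DC format reads NADH fluorescence rather than 340 nm absorbance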
Starred values were filed as active, the others as inactive; i = inactive; . = not tested or not shown; + = active, no number.

SMILES	Fluor 339 460	A340 absorber	Spn DPM-DC inh	Spn MK inh	PMK inhibit	NADH enzymes
CC(C)(C)CC(=O)Nc1nnc(-c2cccs2)s1	1.3	1.1	+	0	14	17%
CCOc1ccc2[nH]c(=O)c(CN(CCO)C(c3nnnn3C3CCCCC3)C(C)C)cc2c1 (stereo not given)	1.5	1.1	i	5	5	3%
COc1ccc(OC)c(-c2nnc(-c3ccc(C)o3)o2)c1	3.9*	1.1	.	12	10	11%
Cc1cc(C)n(-c2nc(-n3nc(C)cc3C)c3c4c(sc3n2)COC(C)(C)C4)n1	1.3	1.1	i	11	0	7%
CC1(C)CC(=O)C=C(Nc2ccccc2F)C1	1.1	1.1	i	3	12	5%
O=c1cc(-c2ccccc2)c2ccc(O)c(CN3CCCCC3)c2o1	2.4*	1.2	i	2	4	5%
COCCCn1cnc2c(c1=O)c1nc3ccccc3nc1n2CCc1ccccc1	2.4*	1.1	.	3	0	2%
O=C(NCc1cccnc1)c1ccc2c(=O)n(CCCN3CCCC3=O)c(=S)[nH]c2c1	0.47	1.1	+	6	13	24%
Cc1ccnc(N2CCC(C(=O)Nc3cccc(C(F)(F)F)c3)CC2)n1	1.3	0.99	i	2	11	4%
O=C(Nc1ccc2c(c1)OCO2)C1Cc2ccccc2CN1S(=O)(=O)c1cccs1 (stereo not given)	1	1	i	4	14	6%
Cn1c2ccccc2c2ncn(CCCN3CCOCC3)c(=O)c21	2.4*	1	i	1	8	6%
Cc1ccc(CNC(=O)C2CCN(S(=O)(=O)c3c(C)noc3C)CC2)cc1	1	1	i	+	19	5%
O=C(CSc1ccc2nnc(-c3ccc(F)cc3)n2n1)NCC1CCCO1 (stereo not given)	2.3*	1	i	4	14	11%
CCOC(=O)c1cc2c(=O)n3cccc(C)c3nc2n(CCc2ccc(OC)c(OC)c2)c1=N	1.2	1	i	10	12	7%
COc1ccc2[nH]c(=O)c(CN(C(C)=O)c3cccc(C)c3)cc2c1	3.2*	1.1	i	0	7	5%
Cc1cccc2[nH]c3c(=O)n(CCN4CCNCC4)cnc3c12	2.5*	1	i	10	10	14%
Cc1ccc(SCc2cn3c(C)csc3n2)cc1	1.1	1	i	7	9	5%
CCCCC(CC)Cn1c2nc3ccccc3nc2c2c(=N)oc(C)nc21 (stereo not given)	2.4*	1.1	.	25	0	8%
c1cc(-c2nc3cc(Oc4ccc5oc(-c6ccncc6)nc5c4)ccc3o2)ccn1	2.6*	1	i	7	4	4%
CC1CCC(N2CCN(S(C)(=O)=O)CC2)CC1 (stereo not given)	1.1	1	i	29	10	13%
CC(=O)Oc1c(S(=O)(=O)c2ccc(C)cc2)c(C)nn1-c1ccccc1	1.1	1	i	13	18	10%
COc1ccc(-c2nnc(N)s2)cc1	1.2	1	i	5	9	5%
CCC(C)(C(=O)NC1CCCCC1)N(C(=O)c1cnccn1)c1c(C)n(C)n(-c2ccccc2)c1=O (stereo not given)	0.98	0.97	i	4	3	2%
Cc1ccc(C2CC(c3cccs3)n3nc(N)nc3N2)cc1 (stereo not given)	2.3*	1	.	0	9	5%
COC(=O)c1cc(Br)c(=O)n(CCC2=CCCCC2)c1	1.1	1	i	6	14	2%
SMILES	Fluor 339 460	A340 absorber	Spn DPM-DC inh	Spn MK inh	PMK inhibit	NADH enzymes
CCC1(CC)Nc2ccccc2C(=O)N1c1ccc(NC(C)=O)cc1	3.7*	1	.	5	17	11%
Cc1ccc(OCC(=O)N(C)CCc2ccccn2)cc1	1.1	1	i	53*	6	20%
CC(=O)N1CCCc2cc(S(=O)(=O)NC(C(=O)NCc3ccc(C)cc3)C(C)C)ccc21 (stereo not given)	1.1	0.98	i	8	12	7%
N=c1c(C(=O)NCc2ccc(F)cc2)cc2c(=O)n3ccccc3nc2n1Cc1ccco1	2.7*	1.1	i	0	7	7%
Cc1cc(C)cc(NC(=O)C2CCN(S(=O)(=O)c3c(C)n[nH]c3C)CC2)c1	1.1	1	i	0	11	4%
Cc1cc(C)nc(SCc2nc(N)nc(-c3ccccc3O)n2)n1	1.1	1	i	13	2	5%
COc1cc2nc(N3CCN(C(=O)c4ccco4)CC3)nc(N)c2cc1OC	2.5*	1	i	6	0	2%
O=C(NCCN1CCOCC1)c1cc2c(=O)n3ccccc3nc2n1Cc1ccccc1	3.9*	1.1	.	3	14	9%
CN(C)c1nc(SCCOC(=O)Nc2ccccc2)nc(N(C)C)n1	1.1	0.99	i	8	5	4%
COc1ccc(C(CC(=O)O)NC(=O)OC(C)(C)C)cc1 (stereo not given)	1	1	i	2	0	1%
Cc1c(C(=O)NCc2ccc3c(c2)OCO3)sc2nc(-c3ccccc3)cn12	1	1.1	+	12	9	18%
CCCC(=O)Nc1ccc2oc(-c3cccnc3)nc2c1	2.8*	1	.	0	20	3%
COCCCNC(=O)CCCn1c(=O)[nH]c2ccccc2c1=O	1.1	0.99	i	2	13	5%
COc1ccc(-c2ccc(-c3nnc(-c4cc(OC)ccc4OC)o3)cc2)cc1	3.7*	1.1	.	7	18	13%
CCOC(=O)CSc1nc2cc(OCC)ccc2cc1C#N	2.6*	1.1	i	9	8	13%
COc1cc2nc(N3CCN(C(=O)C4COc5ccccc5O4)CC3)nc(N)c2cc1OC (stereo not given)	2.5*	1	.	6	4	2%
O=C(Nc1scc(-c2ccc(F)cc2)c1C(=O)O)c1ccco1	1.1	1.2	i	8	0	3%
O=C(c1ccccc1-c1nc2ccccc2[nH]1)N1CCCCC1	1.1	0.96	i	12	15	9%
Cc1cc(=O)oc2c(C)c(OCC(=O)N(C)C)ccc12	3.4*	1.1	.	5	0	3%
COc1ccccc1N1CCN(Cc2ccsc2)CC1	1	1.1	i	42*	0	14%
CN(C(=O)c1cccc(C#N)c1)c1nnc(-c2ccccn2)s1	2.1*	1	i	19	15	12%
CC(=O)Nc1nonc1-c1nc2ccccc2n1CCC(C)C	1.2	1	i	0	6	5%
CC1=C(C#N)c2nc(N)c(C#N)c(C)c2/C1=C\c1ccccc1	1.3	1	i	20	17	22%
CCN(CC)C(=O)C1CCCN(Cc2ccccc2C(F)(F)F)C1 (stereo not given)	1.1	1	i	45*	0	15%
CCOc1ccc2nc(SCC(=O)N3CCCCCC3)c(C#N)cc2c1	1.2	0.97	i	6	9	4%
COc1ccc(N(Cc2cc3cc(OC)ccc3[nH]c2=O)C(=O)c2cccnc2)cc1	2.7*	1.1	i	10	4	10%
CCC1CCCCN1c1nc2c(c(=O)n(C)c(=O)n2C)n1CCSc1nc2ccccc2o1 (stereo not given)	1.1	1.1	i	12	6	6%
CC1(C2(O)CC(c3ccccc3)ON2)CCCCC1 (stereo not given)	1	1	i	5	0	1%

Assay outcomes (PubChem)
